Calls of active or inactive are those of the source.
Legend:
[1] = tested on: Plasmodium falciparum Sir2 (PF13_0152, Sir2A); assay: Plasmodium falciparum Sir2A binding compounds – biochemical, small-molecule microarray, 635 nm fluorescence, primary screen (AID 1098); settings: fluorescence 635 nm, higher = more signal;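 note: score merges spot fluorescence intensity with its signal-to-noise ratio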
[2] = probe aDKK1 binding to arrayed compounds – biochemical, biotinylated probe, 635/667 nm fluorescence, primary screen (AID 1099); settings: small-molecule microarray, higher = more signal;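 note: score merges 667nm spot fluorescence with signal to noise across triplicate slides; reference of the scale not given here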
[3] = probe aCHRDL2 binding to arrayed compounds – biochemical, biotinylated probe, 635/667 nm fluorescence, primary screen (AID 1100); settings: small-molecule microarray, higher = more signal
[4] = change in splice reporter luminescence, either direction, cell-based, HEK293, spliceosome inhibition project, primary screen (AID 1101); settings: HEK293 splicing luciferase reporter, 24 h, higher = more signal, called active from +8 up or from −8 down;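 note: HEK293 cells carrying a splicing-competent luciferase reporter gene; test concentration not given here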
[5] = target: Fibroblast growth factor 10 (Homo sapiens) (UniProt O15520); assay: compounds binding fibroblast growth factor 10 – biochemical, small-molecule microarray, 635 nm fluorescence, primary screen (AID 1102); settings: FGF10 binding, fluorescence 635 nm, higher = more signal
Fibroblast growth factor 10 (Homo sapiens), sequence (O15520 whole entry, looked up): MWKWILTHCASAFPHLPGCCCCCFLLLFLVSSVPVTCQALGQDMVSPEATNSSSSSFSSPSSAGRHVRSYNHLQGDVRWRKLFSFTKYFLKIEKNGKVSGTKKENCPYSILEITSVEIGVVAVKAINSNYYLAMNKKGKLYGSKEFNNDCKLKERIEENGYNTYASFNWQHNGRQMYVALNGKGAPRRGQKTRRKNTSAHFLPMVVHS

[6] = tested on: glycogen synthase kinase-3 (GSK3A per assay name; protocol says GSK3B); assay: compounds binding glycogen synthase kinase-3 – biochemical, small-molecule microarray, 635 nm fluorescence, GSK3A, primary screen (AID 1103); settings: fluorescence 635 nm, higher = more signal; note: the record names both GSK3A and GSK3B
[7] = target: Epidermal growth factor receptor (Homo sapiens) (UniProt P00533); assay: compounds binding epidermal growth factor receptor – biochemical, small-molecule microarray, 635 nm fluorescence, primary screen (AID 1104); settings: EGFR binding, higher = more signal;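 note: score merges 667 nm emission intensity with spot signal to noise over triplicate slides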
Epidermal growth factor receptor (Homo sapiens), sequence (P00533 whole entry, looked up): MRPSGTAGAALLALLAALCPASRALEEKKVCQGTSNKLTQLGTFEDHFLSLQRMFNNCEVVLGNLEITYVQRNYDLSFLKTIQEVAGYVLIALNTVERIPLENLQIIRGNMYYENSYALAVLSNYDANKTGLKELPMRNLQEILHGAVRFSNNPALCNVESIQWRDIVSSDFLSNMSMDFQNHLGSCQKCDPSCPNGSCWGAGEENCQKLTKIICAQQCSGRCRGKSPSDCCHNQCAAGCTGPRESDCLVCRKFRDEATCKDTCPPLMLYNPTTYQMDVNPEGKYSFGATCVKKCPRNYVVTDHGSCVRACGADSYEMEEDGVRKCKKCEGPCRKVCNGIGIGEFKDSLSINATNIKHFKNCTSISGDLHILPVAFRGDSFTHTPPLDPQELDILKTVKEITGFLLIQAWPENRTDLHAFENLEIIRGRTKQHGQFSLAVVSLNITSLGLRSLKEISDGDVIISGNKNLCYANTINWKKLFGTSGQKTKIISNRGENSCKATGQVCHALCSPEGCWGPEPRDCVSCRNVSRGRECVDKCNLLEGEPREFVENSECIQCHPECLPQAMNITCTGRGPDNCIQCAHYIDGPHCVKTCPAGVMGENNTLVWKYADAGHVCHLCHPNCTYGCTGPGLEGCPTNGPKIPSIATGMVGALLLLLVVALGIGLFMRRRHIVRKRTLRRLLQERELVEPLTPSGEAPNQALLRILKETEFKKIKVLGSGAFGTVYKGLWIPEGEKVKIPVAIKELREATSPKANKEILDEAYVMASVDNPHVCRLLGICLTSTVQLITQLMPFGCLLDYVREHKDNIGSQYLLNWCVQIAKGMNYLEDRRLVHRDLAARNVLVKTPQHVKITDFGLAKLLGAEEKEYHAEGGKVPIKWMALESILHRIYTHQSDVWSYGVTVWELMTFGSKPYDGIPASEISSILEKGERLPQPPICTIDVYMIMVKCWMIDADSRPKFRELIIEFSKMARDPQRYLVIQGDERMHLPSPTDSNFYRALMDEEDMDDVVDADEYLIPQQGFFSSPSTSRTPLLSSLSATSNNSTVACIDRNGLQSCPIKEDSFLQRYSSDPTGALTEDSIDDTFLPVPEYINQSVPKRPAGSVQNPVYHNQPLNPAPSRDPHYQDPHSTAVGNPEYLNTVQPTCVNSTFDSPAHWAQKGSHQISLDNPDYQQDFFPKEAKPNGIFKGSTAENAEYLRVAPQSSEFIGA

[8] = target: Follistatin-related protein 3 (Homo sapiens) (UniProt O95633); assay: compounds binding follistatin-related protein 3 – biochemical, small-molecule microarray, 635 nm fluorescence, primary screen (AID 1105); settings: FSTL3 binding, higher = more signal;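 note: score merges emission near 667 nm and signal to noise per printed spot across three slides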
Follistatin-related protein 3 (Homo sapiens), sequence (O95633 whole entry, looked up): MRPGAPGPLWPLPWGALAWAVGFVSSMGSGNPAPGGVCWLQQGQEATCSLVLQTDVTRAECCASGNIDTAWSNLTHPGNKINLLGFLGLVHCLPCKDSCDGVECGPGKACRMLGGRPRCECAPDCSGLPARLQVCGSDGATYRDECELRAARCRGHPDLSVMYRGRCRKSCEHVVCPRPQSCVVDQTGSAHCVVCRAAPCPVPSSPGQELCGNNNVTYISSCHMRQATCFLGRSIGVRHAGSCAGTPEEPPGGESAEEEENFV

[9] = target: Dickkopf-related protein 1 (Homo sapiens) (UniProt O94907); assay: small molecules binding DKK1 protein – biochemical, small-molecule microarray, 635 nm fluorescence scan, primary screen (AID 1106); settings: higher = more signal;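 note: score merges emission near 667 nm with signal to noise over three replicate slides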
Dickkopf-related protein 1 (Homo sapiens), sequence (O94907 whole entry, looked up): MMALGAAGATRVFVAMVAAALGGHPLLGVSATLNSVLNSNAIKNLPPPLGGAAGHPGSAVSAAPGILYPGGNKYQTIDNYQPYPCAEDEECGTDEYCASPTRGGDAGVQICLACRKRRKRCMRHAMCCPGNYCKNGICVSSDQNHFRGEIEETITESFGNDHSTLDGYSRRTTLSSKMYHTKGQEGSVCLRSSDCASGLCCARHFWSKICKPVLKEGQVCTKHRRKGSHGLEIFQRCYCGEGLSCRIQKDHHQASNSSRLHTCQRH

[10] = tested on: Inhibin beta A chain (activin A); assay: small molecules binding activin A – biochemical, small-molecule microarray, 635 nm fluorescence scan, primary screen (AID 1107); settings: INHBA, higher = more signal;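 note: mouse activin A protein probed at 4.33 µg/mL on printed slides; score merges bound-protein fluorescence near 667 nm with spot signal-to-noise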

O=C(O)C1N=C(c2ccc(OCCCO)cc2)N(c2ccccc2)O1 (stereo not given)
composite z-score [1]: 0.524
composite z-score [2]: 0.187
composite z-score [3]: 0.391
z-score [4]: -0.303 (inactive)
composite z-score [5]: 1.22
composite z-score [6]: 0.472
composite z-score [7]: 0.327
composite z-score [8]: 0.285
composite z-score [9]: -0.0405
composite z-score [10]: 0.712

CN(C)CCCCNC(=O)[C@@H]1C[C@@H]2C(=O)N[C@@H](CCCCN)C(=O)N2[C@@H]1c1ccc(O)cc1
composite z-score [1]: 1.09
composite z-score [2]: -0.0238
composite z-score [3]: 0.309
z-score [4]: -0.162 (inactive)
composite z-score [5]: 0.41
composite z-score [6]: 1.07
composite z-score [7]: 0.606
composite z-score [8]: 0.463
composite z-score [9]: 1.26
composite z-score [10]: 0.684

COc1ccc(CCNC(=O)[C@@]2(c3ccc([N+](=O)[O-])cc3)CC(=O)N(CC34CC5CC(CC(C5)C3)C4)[C@@H]2c2ccc(CO)cc2I)cc1
composite z-score [1]: 1.01
composite z-score [2]: -0.153
composite z-score [3]: -0.263
z-score [4]: -0.287 (inactive)
composite z-score [5]: 1.15
composite z-score [6]: 1.04
composite z-score [7]: 0.233
composite z-score [8]: 0.861
composite z-score [9]: 0.424
composite z-score [10]: -0.444

CC(C)CN1C(=O)[C@@]2(c3ccc([N+](=O)[O-])cc3)CC(=O)N(C3CCCCC3)[C@@H]2c2ccc(CO)cc21
composite z-score [1]: 0.103
composite z-score [2]: -0.0495
composite z-score [3]: 0.867
z-score [4]: 0.256 (inactive)
composite z-score [5]: -0.935
composite z-score [6]: -1.27
composite z-score [7]: -1.31
composite z-score [8]: -1.21
composite z-score [9]: -1.38
composite z-score [10]: 0.294

Cc1ccc(/C=C/C=O)cc1
composite z-score [1]: 1.21
composite z-score [2]: -0.051
composite z-score [3]: 0.44
z-score [4]: -0.0631 (inactive)
composite z-score [5]: -0.0586
composite z-score [6]: -0.472
composite z-score [7]: -0.817
composite z-score [8]: -0.955
composite z-score [9]: -0.0317
composite z-score [10]: 0.579

CC1CC/C=C\[C@H]2OC34C=CCN(Cc5ccccc5)C(=O)[C@H]3N(C(C)CO)C(=O)[C@@H]4C2C(=O)O1 (stereo not given in full)
composite z-score [1]: -0.588
composite z-score [2]: -0.169
composite z-score [3]: -0.506
z-score [4]: 0.441 (inactive)
composite z-score [5]: 0.0204
composite z-score [6]: -0.444
composite z-score [7]: -0.492
composite z-score [8]: 0.196
composite z-score [9]: 0.33
composite z-score [10]: 0.951

C=C(C(=O)CC[C@H](OC(C)=O)c1ccccc1OCCO)C(C)C
composite z-score [1]: 0.78
composite z-score [2]: -0.287
composite z-score [3]: 0.006
z-score [4]: -1.94 (inactive)
composite z-score [5]: 1.28
composite z-score [6]: -1.29
composite z-score [7]: -0.803
composite z-score [8]: -0.226
composite z-score [9]: -0.284
composite z-score [10]: -0.139

COc1ccc([Si](C)(C)[C@H]2[C@H](CC(=O)N3CCC[C@H]3CO)O[C@@]3(C(=O)N(Cc4cccc(N5CCOC5=O)c4)c4ccccc43)[C@@H]2C)cc1
composite z-score [1]: 0.927
composite z-score [2]: -0.195
composite z-score [3]: -0.425
z-score [4]: -0.298 (inactive)
composite z-score [5]: 0.578
composite z-score [6]: 0.712
composite z-score [7]: 0.909
composite z-score [8]: 1.3
composite z-score [9]: 0.437
composite z-score [10]: 1.11

O=C1O[C@H](c2ccccc2)[C@H](c2ccccc2)N2[C@H]1[C@@H](C(=O)N1CCN(c3ncccn3)CC1)[C@]1(C(=O)Nc3ccc(C#CC4=CCCCC4)cc31)[C@H]2c1ccccc1OCCO
composite z-score [1]: 1.7
composite z-score [2]: -0.14
composite z-score [3]: 0.259
z-score [4]: -1.14 (inactive)
composite z-score [5]: 1.02
composite z-score [6]: 1.3
composite z-score [7]: 0.645
composite z-score [8]: 1.31
composite z-score [9]: 0.71
composite z-score [10]: 1.08

O=C1OCCC=C[C@H]2OC34C=CCN(Cn5nnc6ccccc65)C(=O)[C@H]3N(CCO)C(=O)[C@@H]4C12 (stereo not given in full)
composite z-score [1]: 1.34
composite z-score [2]: 0.362
composite z-score [3]: 0.254
z-score [4]: -0.456 (inactive)
composite z-score [5]: -1.55
composite z-score [6]: -1.6
composite z-score [7]: -1.77
composite z-score [8]: -1.04
composite z-score [9]: -1.64
composite z-score [10]: -0.539

C=C(/C(=C/C[C@H](OC(C)=O)c1ccc(OCCO)cc1)c1cc(C(=O)OC)ccc1OC)C(C)C
composite z-score [1]: 1.53
composite z-score [2]: 0.0971
composite z-score [3]: -0.188
z-score [4]: -0.045 (inactive)
composite z-score [5]: 1.12
composite z-score [6]: 0.451
composite z-score [7]: -0.296
composite z-score [8]: 0.647
composite z-score [9]: 0.196
composite z-score [10]: 0.326

COc1ccc([Si](C)(C)[C@@H]2[C@@H](CC(=O)N3CCC[C@H]3CO)O[C@]3(C(=O)N(Cc4cccc(I)c4)c4ccccc43)[C@H]2C)cc1
composite z-score [1]: 0.541
composite z-score [2]: 0.0446
composite z-score [3]: 0.0665
z-score [4]: -0.404 (inactive)
composite z-score [5]: 1.05
composite z-score [6]: 1.13
composite z-score [7]: 1.2
composite z-score [8]: 1.44
composite z-score [9]: 1.92
composite z-score [10]: 0.946

CCCCCCc1nc(-c2ccc(-c3ccc(Cl)c(Cl)c3)o2)c(C)c2c1[Si](C(C)C)(C(C)C)OC2
composite z-score [1]: -0.0921
composite z-score [2]: -0.233
composite z-score [3]: -0.102
z-score [4]: -1.62 (inactive)
composite z-score [5]: -0.57
composite z-score [6]: -0.555
composite z-score [7]: -0.648
composite z-score [8]: -0.374
composite z-score [9]: -0.446
composite z-score [10]: 0.375

COCCOC(=O)N1C(=O)[C@@]2(c3cc(C#CC4(O)CCCCCC4)ccc31)[C@H](C(=O)Nc1nc3ccccc3s1)[C@H]1C(=O)O[C@H](c3ccccc3)[C@H](c3ccccc3)N1[C@@H]2c1ccc(OCCO)cc1
composite z-score [1]: 1.28
composite z-score [2]: 0.0895
composite z-score [3]: 0.0903
z-score [4]: -0.426 (inactive)
composite z-score [5]: 1.25
composite z-score [6]: 1.3
composite z-score [7]: 0.583
composite z-score [8]: 1.37
composite z-score [9]: 0.84
composite z-score [10]: 0.8

O=C1NC(=O)C2C1C=CC(C(O)C1CC=CCC1)N2Nc1ccccn1 (stereo not given)
composite z-score [1]: 1.27
composite z-score [2]: 0.228
composite z-score [3]: 0.21
z-score [4]: 1.17 (inactive)
composite z-score [5]: 0.946
composite z-score [6]: 0.0089
composite z-score [7]: 1.25
composite z-score [8]: 0.179
composite z-score [9]: 1.33
composite z-score [10]: 1.75

CO[C@H]1O[C@H](CO)[C@@H](OC(=O)Nc2ccc(Oc3ccccc3)cc2)[C@H](OC(=O)Nc2ccc3c(c2)OCO3)[C@@H]1OC(=O)Nc1ccc2c(c1)OCO2
composite z-score [1]: 1.38
composite z-score [2]: 0.337
composite z-score [3]: 0.478
z-score [4]: -0.762 (inactive)
composite z-score [5]: 1.17
composite z-score [6]: 1.33
composite z-score [7]: 0.54
composite z-score [8]: 1.39
composite z-score [9]: 0.46
composite z-score [10]: 0.707

O=C(CS)NCCCCCNC(=O)[C@H]1C[C@H]2C(=O)NCC(=O)N2[C@H]1c1cccc(OCCO)c1
composite z-score [1]: 1.59
composite z-score [2]: -0.248
composite z-score [3]: 0.504
z-score [4]: -0.957 (inactive)
composite z-score [5]: -0.0137
composite z-score [6]: -1.11
composite z-score [7]: -0.538
composite z-score [8]: 0.101
composite z-score [9]: 0.129
composite z-score [10]: -0.462

— PubChem BioAssay
